Data on 38 molecules can be found in PubChem BioAssay (NCI).

Several values for one entry are separate records, joined by “and”; a condition that tells them apart may be missing. Equal entries are not always repeated. The panel holds about 83,000 compounds, 20% with a hit somewhere; the sample as a whole holds those more often.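 For each line, cells grew in 96-well plates with the test compound present at a single concentration for 48 hours.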 Activity calls are given as the source filed them. The calls were made as follows: active = growth percent below 10; inactive = the rest.

For this assay, the system named is SW-620 colon. As to the kind of experiment: NCI-60 one-dose screen, 48 h (100 = growth as untreated, 0 = no growth, -100 = all killed). Conditions: 10 µM unless noted.
As to `CN1CCN(Cc2ccc(NC(=O)c3cccc(C#Cc4c(N)ncc5ccc(F)cc45)c3)cc2C(F)(F)F)CC1`, the growth is -91.6% (active).

For the molecule `O=S(=O)(Nc1cc(Sc2cccc3cccnc23)c(O)c2ccccc12)c1ccc(F)cc1`, the growth is -69.3% (active).

Consider `CCOC(=O)c1cc2c(n1Cc1cc(OC)cc(OC)c1Br)-c1nc(NC(C)=O)sc1CCC2`, for which the growth is 81.3% (inactive).

Regarding `C#Cc1cc(C(=O)Nc2ccc(CN3CCN(C)CC3)c(C(F)(F)F)c2)ccc1C`, the growth was 81.3% (inactive).

Consider `O=c1cc(N/N=C/c2ccc(F)cc2)c2cc(Cl)ccc2[nH]1`, for which the growth was 101% (inactive).

`COc1ccc(Nc2nn3c(SCC(=O)c4ccc(C)cc4)nnc3s2)cc1`: the growth was 98.1% (inactive).

Regarding `Nc1ccccc1SC(CC(=O)c1ccccc1)c1ccc([N+](=O)[O-])cc1` (stereo not drawn), the growth is 51.9% (inactive) and 45.8% (inactive).

With `O=C1/C(=C/c2ccc(-c3cccc(C(F)(F)F)c3)o2)SC(=S)N1CCc1ccc(O)cc1`, the growth is 86.1% (inactive).

On to `COc1cc2c(cc1OCCCOC1=C=C=C(c3ccc4c(c3)c3cc(-c5ccc(OCCCOc6cc7c(cc6OC)C(=O)N6CCC[C@H]6C=N7)cc5)ccc3n4S(=O)(=O)c3ccc(C)cc3)C=C1)N=C[C@@H]1CCCN1C2=O`, for which the growth was 6.31% (active).

As for `CN1CCN(Cc2ccc(NC(=O)c3nc4ccc5[nH]ncc5c4c4c3CCCC4)cc2C(F)(F)F)CC1`, the growth was -60% (active).

Regarding `CCOC(=O)n1cc(-c2nonc2-c2cn(C)c3ccc(OC)cc23)c2cc(F)ccc21`, the growth is 80.5% (inactive).

On to `CCOc1ccccc1NC(=O)c1cc2ccccc2cc1O`, for which the growth is 64.7% (inactive).

For the molecule `C=C(CN1CC=CCC1)[C@@H]1CC[C@]2(COC(C)=O)CC[C@]3(C)[C@H](CC[C@@H]4[C@@]5(C)CC[C@H](O)C(C)(C)[C@@H]5CC[C@]43C)[C@@H]12`, the growth is 97.4% (inactive).

Consider `Cc1c(O)c(O)cc2c3c(oc12)CC(c1ccc2c(c1)OCO2)CC3=O` (stereo not drawn), for which the growth is 81.7% (inactive).

With `O=c1c2c([nH]c3ccccc13)CCCC2`, the growth was 92.6% (inactive) and 16.1% (inactive).

In the case of `Clc1ccc(/C=N\N2CCCCCC2)cc1`, the growth is 101% (inactive) and 110% (inactive).

For the molecule `CCOC(=O)c1nc2c3ccccc3cnn2c1C(=O)c1ccc(OC)cc1`, the growth was 99.2% (inactive).

On to `COc1ccc(-c2nn3c(-c4cc(F)c(Cl)cc4Cl)nnc3s2)cc1`, for which the growth is 20.8% (inactive).

For the molecule `O=C1C(=C(O)c2ccccc2)C(=O)c2ccccc21`, the growth was 111% (inactive).

On to `O=C(Nc1ccccc1C(=O)N/N=C(\c1ccccc1)c1ccccn1)c1ccccc1`, for which the growth is 29.2% (inactive).

For `COc1cc(-c2[nH]ncc2Nc2ccc(Cl)cc2)cc(OC)c1OC`, the growth is 82.6% (inactive).

As for `O=C([C@H]1C[C@H]1c1ccc(S(F)(F)(F)(F)F)cc1)N1CCN(c2cc(Cl)ccc2C(F)(F)F)CC1`, the growth was 95.9% (inactive).

Turning to `Clc1ccc2c(NCCN3CCN(c4ccnc(N5CCCC5)n4)CC3)ccnc2c1`, the growth was 12.9% (inactive).

As to `Cn1c(=O)c2c(nc(Nc3cc(=O)[nH]c(=O)[nH]3)n2Cc2ccccc2)n(C)c1=O`, the growth was 19.3% (inactive).

As for `Cc1ccc(S(=O)(=O)OC[C@@]2(C)CC[C@]3(C)CC[C@]4(C)C(=CC[C@@H]5[C@@]6(C)CCCNC(C)(C)[C@@H]6CC[C@]54C)[C@@H]3C2)cc1`, the growth was -81.9% (active).

Turning to `Cc1nc(-n2[nH]c(=O)ccc2=O)sc1N=Nc1ccccc1`, the growth is 98.1% (inactive).

Turning to `CCCCC#Cc1c(/C=C(\CCCC)SCC)n(C)c(=O)[nH]c1=O`, the growth was 106% (inactive).

Regarding `O=C(CCN1CCOCC1)Nc1cccc(-n2cc(-c3ccncc3)c(-c3ccc(Cl)c(O)c3)n2)c1`, the growth is 23.4% (inactive).

With `CCOC(=O)c1cnn(CC(O)CC)c1NC(=O)NCc1ccccc1C(F)(F)F` (stereo not drawn), the growth was 108% (inactive).

For `O=C(Nc1cc(C(F)(F)F)cc(C(F)(F)F)c1)c1cc(Cl)ccc1O`, the growth was 2% (active) and 5.7% (active).

As for `O=C(N/N=C/c1ccc(O)cc1O)c1cccc(Nc2ccnc(C(F)(F)F)c2)c1`, the growth was 35.7% (inactive).

With `O=S(=O)(Nc1ccc(F)cc1)c1ccc(-c2cnc(C3CC3)o2)cc1`, the growth was 20.6% (inactive).

Take `Nn1c(-c2ccc(Cl)cc2)nc2c(-c3ccc(Cl)cc3)nc3ccc(Cl)cc3c2c1=O`: the growth was -66.1% (active).

For the molecule `COc1ccc2c(c1)oc1c(C)c3c(c(C)c12)C(=O)N(Nc1ccccc1)C3=O`, the growth was 110% (inactive).

For `Cc1cnc(C(=O)NNc2nc3sc4c(c3c(=O)[nH]2)C(C)CCC4)cn1` (stereo not drawn), the growth was 35.3% (inactive).

For the molecule `COC(=O)c1nc(-c2ccc(C)cc2)oc1Sc1ccc(C)cc1`, the growth is 103% (inactive).

For `O=C1OCC2=C1C(c1cccc(C(F)(F)F)c1)c1cc3c(cc1N2CCO)OCCO3` (stereo not drawn), the growth was 24.5% (inactive).

As for `C=C(CNCCc1ccc(O)cc1)[C@@H]1CC[C@]2(CO)CC[C@]3(C)[C@H](CC[C@@H]4[C@@]5(C)CCC(NCCc6ccc(O)cc6)C(C)(C)[C@@H]5CC[C@]43C)[C@@H]12` (stereo partly drawn), the growth is -74.1% (active).
